The panel holds about 83,000 compounds, 20% with a hit somewhere; the sample as a whole holds those more often.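 In brief: 96-well plates, 48 h treatment, single concentration, percent growth endpoint.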 A number with no mark means an inactive call. Activity calls are given as the source filed them. Rule for the calls: active = growth percent below 10; inactive = the rest.

Here are results for 16 compounds from PubChem BioAssay (NCI).

Test systems include T-47D breast; BT-549 breast; MDA-MB-435 melanoma; SW-620 colon; MCF7 breast; HCT-116 colon; HCC-2998 colon; KM12 colon.
What all share (assay): NCI-60 one-dose screen, 48 h (100 = growth as untreated, 0 = no growth, -100 = all killed)
Holding throughout (details): 10 µM unless noted

For `O=S(=O)(c1ccc(NC(=S)NCc2cccnc2)cc1)N1CCCCC1`, the growth in the assay with T-47D breast was 32.9%; with BT-549 breast, 73.4%; with MDA-MB-435 melanoma, 36.2%; with SW-620 colon it was 32.7%; in the assay with MCF7 breast, 54.7%; with HCT-116 colon it was 26.2%. For the same compound, the growth in the assay on HCC-2998 colon was 71.6%; in the assay with KM12 colon, 51.7%.

For the compound `C=CCC(O)C=C` (centres undefined), the growth in the assay on T-47D breast was 95.6%; in the assay on BT-549 breast, 104%; in the assay with MDA-MB-435 melanoma, 111%; in the assay on SW-620 colon, 104%; in the assay with MCF7 breast, 98.2%; in the assay with HCT-116 colon it was 105%. The growth in the assay on HCC-2998 colon is 113%; in the assay on KM12 colon, 102%.

Consider `FC(F)(F)c1cc(NC2=NCCN=C(Nc3cc(C(F)(F)F)cc(C(F)(F)F)c3)SS2)cc(C(F)(F)F)c1`, for which the growth in the assay on T-47D breast is 15.8%; in the assay on BT-549 breast, 71.2%; in the assay with MDA-MB-435 melanoma it was 65.1%; in the assay on SW-620 colon, 52%; with MCF7 breast, 31.6%; in the assay with HCT-116 colon, 45.4%. Further, the growth was 76.9% in the assay with HCC-2998 colon and 44.2% in the assay on KM12 colon.

Regarding `c1ccc2c(NCCCN3CCN(CCCNc4c5ccccc5nc5ccccc45)CC3)c3ccccc3nc2c1`, the growth is -7.72% [100 µM] (active) with T-47D breast; -61.4% [100 µM] (active) in the assay with BT-549 breast; -88.4% [100 µM] (active) in the assay on MDA-MB-435 melanoma; -22.7% [100 µM] (active) with SW-620 colon; -56.5% [100 µM] (active) with MCF7 breast; -49.6% [100 µM] (active) with HCT-116 colon. In addition, the growth was -76.6% [100 µM] (active) with HCC-2998 colon and -14.9% [100 µM] (active) in the assay with KM12 colon.

In the case of `C/C(Cc1ccccc1)=N\O`, the growth is 117% with T-47D breast; 107% with BT-549 breast; 98.3% in the assay on MDA-MB-435 melanoma; 98.4% in the assay on SW-620 colon; 107% in the assay on MCF7 breast; 101% in the assay on HCT-116 colon. In the assay on KM12 colon, the growth was 103%.

For `Cc1onc(-c2c(F)cccc2Cl)c1-c1ncc(-c2ccc(Br)cc2)o1`, the growth is 29.6% with T-47D breast; 40.7% with BT-549 breast; 40.8% in the assay on MDA-MB-435 melanoma; 35.6% in the assay with SW-620 colon; 20.9% in the assay on MCF7 breast; 17.8% in the assay on HCT-116 colon. Moreover, in the assay on KM12 colon, the growth was 36.4%.

For the compound `COC1OC(C(COC(C)=O)OC(C)=O)C(OC(C)=O)C(OC(C)=O)C1OC(C)=O` (centres undefined), the growth was 103% in the assay on T-47D breast; 106% with BT-549 breast; 114% in the assay with MDA-MB-435 melanoma; 104% in the assay on SW-620 colon; 96% with MCF7 breast; 106% in the assay with HCT-116 colon. The growth with KM12 colon was 117%.

Turning to `CC(C)OCC(CCl)OC(=O)Nc1ccccc1` (centres undefined), the growth in the assay with T-47D breast is 100%; with BT-549 breast, 110%; with MDA-MB-435 melanoma it was 107%; in the assay with SW-620 colon it was 112%; in the assay on MCF7 breast, 96.9%; with HCT-116 colon, 108%. Further, the growth with HCC-2998 colon is 95.6%; with KM12 colon, 96.6%.

For `C1CCc2onc(-c3noc4c3CCCCC4)c2CC1`, the growth in the assay with T-47D breast was 101%; in the assay on BT-549 breast, 108%; in the assay on MDA-MB-435 melanoma, 110%; with SW-620 colon, 124%; with MCF7 breast, 95.5%; in the assay with HCT-116 colon, 105%. Also, the figures for the growth with HCC-2998 colon and with KM12 colon were 109% and 107%, respectively.

With `CC(=O)c1cccc(N(C)S(=O)(=O)c2ccc(C)cc2)c1`, the growth was 87.8% in the assay on T-47D breast; 82.8% in the assay with BT-549 breast; 8.55% (active) in the assay with MDA-MB-435 melanoma; 81.7% in the assay on SW-620 colon; 60.5% in the assay with MCF7 breast; 94% in the assay with HCT-116 colon. For the same compound, in the assay with KM12 colon, the growth is 49.8%.

`CC(C)Sc1ncnc2nc[nH]c12`: the growth in the assay with T-47D breast is 100%; in the assay with BT-549 breast it was 121%; with MDA-MB-435 melanoma, 97.4%; in the assay with SW-620 colon, 108%; in the assay with MCF7 breast it was 98.1%; in the assay on HCT-116 colon it was 103%. The growth is 108% in the assay with HCC-2998 colon and 128% in the assay with KM12 colon.

In the case of `COc1cc(N)c2ncccc2c1Cl`, the growth in the assay on T-47D breast was 101%; with BT-549 breast, 87.5%; in the assay with MDA-MB-435 melanoma, 111%; in the assay with SW-620 colon, 109%; in the assay with MCF7 breast, 104%; in the assay on HCT-116 colon, 95.3%. The growth in the assay on HCC-2998 colon is 106%; with KM12 colon, 117%.

With `C(=C\c1ccncc1)/c1ccncc1`, the growth in the assay on T-47D breast is 129%; with BT-549 breast, 91.2%; in the assay with MDA-MB-435 melanoma it was 110%; with SW-620 colon, 104%; in the assay with MCF7 breast, 128%; in the assay with HCT-116 colon, 115%. Moreover, the growth in the assay on HCC-2998 colon was 99.3%; in the assay on KM12 colon, 112%.

As to `CC1CCC(C(C)(C)[N+](C)(C)C)CC1` (centres undefined), the growth is 98.8% with T-47D breast; 92.6% with BT-549 breast; 108% in the assay with MDA-MB-435 melanoma; 105% with SW-620 colon; 94.4% in the assay on MCF7 breast; 98.4% with HCT-116 colon. The growth with HCC-2998 colon is 93.7%; with KM12 colon, 99.7%.

As for `CCOC(=O)c1ccc(Nc2sc(C(=O)c3ccc(Br)cc3)c(N)c2C#N)cc1`, the growth in the assay with T-47D breast was 28%; in the assay with BT-549 breast, 50.9%; in the assay with MDA-MB-435 melanoma, -61.9% (active); in the assay on SW-620 colon, 25.6%; in the assay on MCF7 breast, 9% (active); with HCT-116 colon it was 26.9%. In addition, the growth is 66.1% with HCC-2998 colon and 21.7% with KM12 colon.

Turning to `CC(=O)NC(CCC(=O)c1ccccc1)C(=O)O` (centres undefined), the growth in the assay on T-47D breast is 83.3%; in the assay on BT-549 breast, 76.9%; with MDA-MB-435 melanoma, 99.2%; with SW-620 colon, 100%; in the assay with MCF7 breast, 89.4%; in the assay with HCT-116 colon, 80.2%. Besides, the growth in the assay with HCC-2998 colon was 108%; in the assay on KM12 colon, 103%.
